Screening results deposited in PubChem by several laboratories.
PRMT1 FP inh: PRMT1 (human) inhibition, primary screen; Q99873; recombinant PRMT1, activity-based probe fluorescence polarization; inhibition, % at 2.79 µM; hit rate 1.3% among 370,000; AID 652257;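 active = inhibition above about 21% made by adding two undisclosed values, limit read from the data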
M18AAP inhibitor: PfM18AAP enzyme inhibition | recombinant PfM18AAP, H-Glu-NHMec fluorogenic cleavage | inhibition, % at 7.35 µM | hit rate 1.2% among 290,000 | AID 1822;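 active = inhibition above the campaign mean inhibition over all tested compounds plus 3 SD, cut at about 28% in these data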
UHRF1 MBD2 ctr: UHRF1 methyl-DNA binding inhibition | Q96T88 | UHRF1 binding to methylated oligo, TR-FRET | inhibition, % at 4.4 µM | hit rate 0.75% among 370,000 | AID 687016; in the data active = inhibition above about 21%;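 note: UHRF1 SRA domain binding a hemimethylated CpG hairpin DNA probe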
Target sequence (Q96T88 whole entry, looked up, the tested form may be a part): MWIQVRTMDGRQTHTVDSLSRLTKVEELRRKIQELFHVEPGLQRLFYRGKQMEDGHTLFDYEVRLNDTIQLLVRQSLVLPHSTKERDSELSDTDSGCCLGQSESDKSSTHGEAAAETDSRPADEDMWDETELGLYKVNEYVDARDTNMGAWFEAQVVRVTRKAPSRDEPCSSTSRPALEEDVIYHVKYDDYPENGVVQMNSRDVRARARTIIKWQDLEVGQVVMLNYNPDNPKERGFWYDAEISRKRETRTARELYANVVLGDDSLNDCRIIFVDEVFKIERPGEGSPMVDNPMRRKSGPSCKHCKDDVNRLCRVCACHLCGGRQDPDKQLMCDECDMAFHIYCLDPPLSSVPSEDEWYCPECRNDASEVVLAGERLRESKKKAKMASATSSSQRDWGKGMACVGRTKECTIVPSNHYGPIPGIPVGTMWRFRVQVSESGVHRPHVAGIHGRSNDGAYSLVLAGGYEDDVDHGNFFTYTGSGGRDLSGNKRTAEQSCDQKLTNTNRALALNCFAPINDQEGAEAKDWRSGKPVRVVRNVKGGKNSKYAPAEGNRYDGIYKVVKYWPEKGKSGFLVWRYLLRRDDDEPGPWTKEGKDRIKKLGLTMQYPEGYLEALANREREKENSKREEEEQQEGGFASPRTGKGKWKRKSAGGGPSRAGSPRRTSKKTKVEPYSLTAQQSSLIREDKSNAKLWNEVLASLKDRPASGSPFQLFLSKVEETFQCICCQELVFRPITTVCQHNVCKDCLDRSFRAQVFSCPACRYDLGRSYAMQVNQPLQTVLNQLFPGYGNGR
MBD2 inh: blocks human MBD2 binding to methylated DNA | hit rate 0.31% among 370,000 | inhibition, % at 4.4 µM | TR-FRET, MBD2 binding to methylated oligonucleotide | Q9UBB5; in the data active = inhibition above about 13%
PfG6PD inh: PfG6PD (Plasmodium falciparum) enzyme inhibition; PfGluPho enzyme, NADPH resazurin-diaphorase fluorescence; inhibition, % at 20 µM; hit rate 0.78% among 350,000; AID 504690;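 active = inhibition reaching at least a set limit at 20 µM in the primary screen, cut at about 59% in these data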
PRMT1 inh conf: PRMT1 (human) inhibition, FP confirmation. recombinant His-PRMT1, activity-based probe fluorescence polarization. shares compounds with PRMT1 FP inh. hit rate 42% among 3,300. inhibition, % at 2.79 µM;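 active = mean inhibition across replicates above the hit cutoff derived for the earlier primary screen, cut at about 22% in these data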
A number is an active result; n = inactive; x = no result shown. An excerpt weighted towards active compounds, which were near 3.3% of everything screened.

SMILES | PRMT1 FP inh | M18AAP inhibitor | UHRF1 MBD2 ctr | MBD2 inh | PfG6PD inh | PRMT1 inh conf
CCN1C(c2ccccc2)=C(c2ccccc2)S/C1=C\C=C1/SC(=S)N(C)C1=O | n | n | n | n | n | x
COc1ccc(C(C(=O)NC2CCCCC2)N(Cc2ccco2)C(=O)c2snc(C(N)=O)c2N)cc1 (stereo not drawn) | n | n | n | n | n | x
C1=C(c2ccc(-c3ccccc3)cc2)Nc2ncnn2C1c1ccco1 (stereo not drawn) | 39 | n | n | n | n | 22
CN1/C(=C/C(=O)C2CCC2)Sc2ccccc21 | 62.7 | n | n | n | n | n
O=C(Nc1ccc(C(=O)O)cc1)/C(=C\c1ccco1)NC(=O)c1ccccc1 | n | n | n | n | n | x
COc1cccc(CN(C)CC(=O)NC(=O)NCc2ccco2)c1 | n | n | n | n | n | x
CN(C)/C=C1/Sc2ccccc2C1=O | 57.1 | n | n | n | n | 28.6
CCCCNC(=O)N1CCOCCOCCN(C(=O)NCCCC)CCOCCOCC1 | n | n | n | n | n | x
N#Cc1cccc(NC(=O)CSc2sc3c(O)cc(=O)[nH]c3c2C#N)c1 | n | n | n | n | n | x
N#Cc1ccc(CC(=O)c2ccccc2)[nH]c1=O | 29.1 | x | n | n | n | n
Cc1ccc(Cl)cc1NC(=O)N(C)CCOC(=O)Nc1cccc(Cl)c1 | n | x | n | n | x | x
N#CC1C(=O)c2ccccc2C1c1ccccc1 (stereo not drawn) | 45 | x | n | n | n | n
CCOc1ccc(NC(=O)CN(C)C(=O)c2cccnc2SC)cc1OCC | n | n | n | n | n | x
N#Cc1c2c(c(-c3ccco3)[nH]c1=O)CCCC2 | 46.2 | n | n | n | n | n
COC(=O)[C@]12C[C@H](CC(=O)NCc3ccccc3)C(=O)N(Cc3ccc(Cl)cc3Cl)C1=C[C@H](COCc1ccccc1)O[C@@H]2C | n | x | n | n | x | x
N#Cc1cc2c(nc1SCc1ccncc1)CCC2 | 38 | n | n | n | n | n
CC(C)N1Cc2nnn(Cc3ccccc3)c2-c2cc(F)ccc2S1(=O)=O | n | x | n | n | x | x
CCOC(=O)C1=C(CSc2nc3c(cc2C#N)CCC3)OC(N)=C(C#N)C1c1ccccc1 (stereo not drawn) | 46 | n | n | n | n | n
O=C(O)/C(=C/c1ccc(Cl)c([N+](=O)[O-])c1)c1ccc(S(=O)(=O)N2CCCCC2)s1 | 39 | x | n | n | n | n
CN1C2C=CC(=O)C1C1C(=O)N(c3ccccc3)C(=O)C12 (stereo not drawn) | 28 | x | n | n | x | n
CCOC(=O)[C@@]12CCCC=C1N(CCc1ccc(Cl)cc1)C(=O)[C@H]2CC(=O)NCc1ccc(OC)c(OC)c1 | n | x | n | n | x | x
CN=c1scc(-c2cccs2)n1/N=C/c1ccc(O)c(O)c1O | 40.0 | 31.0 | n | n | n | 38.2
Nc1nc2c(s1)CCc1ccccc1-2 | 26.0 | n | n | n | n | n
O=C(Nc1nnc([C@H]2C[C@H](O)[C@@H](CO)O2)s1)Nc1ccccc1C(F)(F)F | n | x | n | n | x | x
S=c1[nH]nc([C@@H]2C[C@H]2c2ccccc2)n1-c1ccccc1Cl | n | n | n | n | n | x
SMILES | PRMT1 FP inh | M18AAP inhibitor | UHRF1 MBD2 ctr | MBD2 inh | PfG6PD inh | PRMT1 inh conf
O=C1OC(NC(=O)c2ccccc2)C(n2cc(CO)nn2)=C1Cl (stereo not drawn) | 65.4 | n | n | n | n | 66.5
CCOC(=O)c1c(N)sc(N)c1C(=O)OCC | 31 | n | n | n | n | 56
COc1ccc(CCNC(=O)C(C)n2nc(C)n3c(cc4occc43)c2=O)cc1OC (stereo not drawn) | n | n | n | n | n | x
COc1ccc(S(=O)(=O)Nc2cccc3ccc(O)cc23)cc1 | n | x | n | n | n | x
Cc1ccc(-c2csc(Nc3ccc(S(N)(=O)=O)cc3)n2)o1 | 72 | n | n | n | n | 40
CCN(Cc1ccccc1)C(=O)CCCN1C(=O)COc2ccc(C)cc21 | n | x | n | n | x | x
Cc1ccc(C(=O)CSC2=C(C#N)C(c3ccco3)C3=C(CCCC3=O)N2)cc1 (stereo not drawn) | n | n | n | n | n | x
